Results from PubChem BioAssay (EPA / NIEHS).
Records with an inconclusive call do not appear. The source made the active and inactive calls. The calls were made as follows, unless noted: active = hit-call score of the fitted dose curve at least 0.9, where 1 is the maximum; inactive = score below 0.9.

Key:
[1] = ACEA_ER_80hr: ACEA Biosciences xCELLigence Real-Time Cell Analysis on Estrogen Receptor Agonism for Proliferation (AID 2282667; active = hit-call score of the fitted dose curve at least 0.9, where 1 is the maximum); settings: T47D proliferation, impedance (xCELLigence), 80 h
How it was run: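 Estrogen-driven proliferation is captured as electrode impedance in T47D cells 80 h after compound addition. Test articles ran at 8 concentrations, 1:4 dilutions from 100 uM final, in two replicate plates.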

[2] = ATG_CRE_CIS: Attagene CIS-FACTORIAL HepG2 Assay for human cAMP Responsive Element (CRE) binding protein 3 (AID 2282926); settings: HepG2 CRE cis-reporter, Attagene multiplexed mRNA; actives raise or lower the signal
How it was run: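 Transfected HepG2 were treated for 24 hours, then RNA was extracted and reporter cDNA amplified with sequence-specific primers. Labelled fragments were separated by capillary electrophoresis, and the CRE signal was fitted bidirectionally with DMSO as baseline.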

[3] = target: CCAAT/enhancer-binding protein beta (Homo sapiens) (UniProt P17676); assay: ATG_C_EBP_CIS: Attagene CIS-FACTORIAL HepG2 Assay for human CCAAT/Enhancer Binding Protein (C/EBP) beta (AID 2282927); settings: HepG2 Attagene cis-factorial transcription factor reporter; actives raise or lower the signal
How it was run: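 HepG2, transient MRTU transfection, 24 h treatment. RT-PCR plus CE fluorescence; DMSO negative control, bidirectional fit.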

[4] = ATG_CMV_CIS: Attagene CIS-FACTORIAL HepG2 Assay for human CMV (Internal Marker) (AID 2282928); settings: HepG2 CMV promoter reporter, transcription factor profiling; actives raise or lower the signal;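 also: endpoint acts as a background internal control marker rather than a target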
How it was run: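 Cell system: HepG2, transiently transfected multiple reporter units under cis promoters. Exposure: 24 h. Detection: RT-PCR, FAM labeling, HpaI digestion, capillary electrophoresis. Analysis: bidirectional, DMSO baseline.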

[5] = ATG_DR4_LXR_CIS: Attagene CIS-FACTORIAL HepG2 Assay for human Liver X Receptor (LXR), DR4 submotif (AID 2282929); settings: HepG2 Attagene DR4 cis-reporter, mRNA transcription; actives raise or lower the signal
How it was run: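 Readout: reporter transcript fluorescence after RT-PCR and capillary electrophoresis, fitted bidirectionally against DMSO controls. Human HepG2 liver cells carried transiently transfected multiplexed reporter constructs; endogenous transcription factor activity measured 24 h post-dosing.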

[6] = target: Aryl hydrocarbon receptor (Homo sapiens) (UniProt P35869); assay: ATG_Ahr_CIS: Attagene CIS-FACTORIAL HepG2 Assay for human Aryl Hydrocarbon Receptor (Ahr) (AID 2282930); settings: HepG2 AhR cis-factorial reporter transcription; actives raise or lower the signal
How it was run: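 Endogenous factor activity is tracked through cis-promoter reporter units transfected into HepG2 cells. Transcript levels at 24 h are read by fluorescent RT-PCR and capillary electrophoresis, with activity in either direction scored relative to DMSO.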

[7] = ATG_AP_2_CIS: Attagene CIS-FACTORIAL HepG2 Assay for human Activator Protein 2 (AP-2) (AID 2282932); settings: HepG2 AP-2 cis-reporter, Attagene transcription factor profiling; actives raise or lower the signal
How it was run: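 HepG2 cells transiently transfected with cis-element reporter units and exposed for 24 h. Reporter mRNA measured by RT-PCR, FAM labelling, HpaI digestion and capillary electrophoresis. Changes in either direction fitted relative to DMSO.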

[8] = ATG_BRE_CIS: Attagene CIS-FACTORIAL HepG2 Assay for human Bone Morphogenetic Protein (BMP) Response Element (BRE) (AID 2282933); settings: HepG2 BMP response element reporter, Attagene transcription factor profiling; actives raise or lower the signal
How it was run: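 Endogenous transcription factor activity read in transiently transfected HepG2 cells after 24 h chemical exposure. Bidirectional curve fitting against DMSO; readout is reporter transcript level by RT-PCR with capillary electrophoresis of labelled products.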

[9] = target: Retinoic acid receptor alpha (Homo sapiens) (UniProt P10276); assay: ATG_DR5_RAR_CIS: Attagene CIS-FACTORIAL HepG2 Assay for human Retinoic Acid Receptor Alpha (RARE), DR5 submotif (AID 2282934); settings: HepG2 Attagene cis-factorial RARE DR5 reporter, mRNA; actives raise or lower the signal
How it was run: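 After 24 h of chemical exposure, transiently transfected HepG2 cells were lysed for total RNA; the DR5-regulated reporter transcript was quantified via RT-PCR and capillary electrophoresis, with activity fitted bidirectionally against DMSO.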

[10] = target: Transcription factor E2F1 (Homo sapiens) (UniProt Q01094); assay: ATG_E2F_CIS: Attagene CIS-FACTORIAL HepG2 Assay for human E2F Transcription Factor 1 (AID 2282935); settings: HepG2 Attagene cis-reporter, E2F reporter RNA transcripts; actives raise or lower the signal
How it was run: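 Endogenous E2F1 activity read through cis-promoter reporter units transfected into HepG2. After 24 h compound treatment, reporter mRNA measured by RT-PCR, HpaI digestion and capillary electrophoresis. Bidirectional fit versus DMSO.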

[11] = ATG_E_Box_CIS: Attagene CIS-FACTORIAL HepG2 Assay for human Enhancer Box (E-box) (AID 2282936); settings: HepG2 E-box cis-reporter transcription, actives raise or lower the signal
How it was run: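 HepG2 cells transiently transfected with multiplexed cis-element reporter units, dosed 24 h; reporter mRNA quantified by RT-PCR, 6-FAM labelling, HpaI digestion and capillary electrophoresis. E-box (USF1) signal fitted bidirectionally vs DMSO.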

[12] = ATG_M_61_CIS: Attagene CIS-FACTORIAL HepG2 Assay for M61 Transcription Factor (Internal Marker) (AID 2282937); settings: HepG2 Attagene CIS-FACTORIAL M61 internal marker reporter; actives raise or lower the signal
How it was run: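 Readout: fluorescent reporter mRNA fragments resolved by capillary electrophoresis after RT-PCR. Transiently transfected human HepG2 cells carried MRTU constructs reporting endogenous TF activity; 24 h chemical exposure; gain or loss of signal fitted relative to DMSO.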

[13] = ATG_EGR_CIS: Attagene CIS-FACTORIAL HepG2 Assay for human Early Growth Response 1 (EGR1) (AID 2282938); settings: HepG2 Attagene CIS-FACTORIAL EGR reporter mRNA; actives raise or lower the signal
How it was run: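 Read-out: fluorescent reporter-mRNA fragments resolved by capillary electrophoresis after RT-PCR, 24 h post-dose in transiently transfected HepG2. Endogenous transcription-factor activity reported via cis-element-regulated reporter units; gain or loss fitted relative to DMSO.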

[14] = ATG_M_19_CIS: Attagene CIS-FACTORIAL HepG2 Assay for M19 Transcription Factor (Internal Marker) (AID 2282939); settings: HepG2 Attagene CIS-FACTORIAL M19 internal marker reporter; actives raise or lower the signal
How it was run: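 Internal marker readout, fitted in both directions against DMSO, from HepG2 cells carrying transfected cis-element reporter constructs; RT-PCR and capillary electrophoresis of reporter mRNA after 24 h exposure.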

[15] = ATG_ERE_CIS: Attagene CIS-FACTORIAL HepG2 Assay for Estrogen Response Element (ERE) (AID 2282940); settings: HepG2 ERE cis-reporter, Attagene RNA transcript; actives raise or lower the signal
How it was run: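 After 24 h compound treatment, RNA from transfected HepG2 cells was reverse-transcribed, reporter cDNA PCR-amplified, FAM-labelled, HpaI-cut and resolved by capillary electrophoresis. ERE-driven cis reporter transcripts reflect endogenous factors; gain or loss scored against DMSO.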

[16] = ATG_Ets_CIS: Attagene CIS-FACTORIAL HepG2 Assay for human Erythroblast Transformation Specific (ETS) (AID 2282941); settings: HepG2 ETS cis-reporter transcription, actives raise or lower the signal
How it was run: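 After transient cis-reporter transfection, HepG2 cells receive test chemical for 24 h. Reporter mRNA levels, measured by RT-PCR and capillary electrophoresis fluorescence, are analysed bidirectionally relative to the DMSO baseline.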

[17] = target: Hepatocyte nuclear factor 3-beta (Homo sapiens) (UniProt Q9Y261); assay: ATG_FoxA2_CIS: Attagene CIS-FACTORIAL HepG2 Assay for human Forkhead box A2 (FOXA2) (AID 2282942); settings: HepG2 cis-reporter transcription factor activity, 24 h; actives raise or lower the signal
How it was run: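 Readout: fluorescent reporter transcripts resolved by capillary electrophoresis after RT-PCR. Transiently transfected HepG2, 24 h compound exposure, endogenous TF activity at cis promoter elements. Gain or loss of signal fitted relative to DMSO.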

[18] = ATG_FoxO_CIS: Attagene CIS-FACTORIAL HepG2 Assay for human Forkhead box O (FoxO) (AID 2282943); settings: HepG2 Attagene cis-reporter, FoxO element, mRNA; actives raise or lower the signal
How it was run: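 Transfected HepG2 reporter cells exposed to test chemical for 24 h; reporter RNA measured by reverse transcription, PCR and fluorescent capillary electrophoresis; curves fitted for increases and decreases against DMSO.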

[19] = ATG_GATA_CIS: Attagene CIS-FACTORIAL HepG2 Assay for human GATA Binding Protein (AID 2282944); settings: HepG2 GATA cis-element reporter, Attagene multiplex mRNA; actives raise or lower the signal
How it was run: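 Reporter transcripts from a GATA cis-regulated unit, among multiplexed reporters in transfected HepG2 cells, were measured by RT-PCR with capillary electrophoresis after 24 h dosing. Induction or loss scored relative to DMSO.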

[20] = ATG_AP_1_CIS: Attagene CIS-FACTORIAL HepG2 Assay for human Activator Protein 1 (AP-1) (AID 2282931); settings: HepG2 Attagene cis-factorial AP-1 reporter mRNA; actives raise or lower the signal
How it was run: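 Reporter transcripts were measured 24 h after dosing by RT-PCR and capillary electrophoresis of fluorescent fragments. Cells: HepG2 carrying transfected cis-regulated reporter constructs reading endogenous factor activity. Gain or loss fitted against DMSO.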

Measured: AC50

Sequence of Retinoic acid receptor alpha (Homo sapiens) (P10276 whole entry, looked up): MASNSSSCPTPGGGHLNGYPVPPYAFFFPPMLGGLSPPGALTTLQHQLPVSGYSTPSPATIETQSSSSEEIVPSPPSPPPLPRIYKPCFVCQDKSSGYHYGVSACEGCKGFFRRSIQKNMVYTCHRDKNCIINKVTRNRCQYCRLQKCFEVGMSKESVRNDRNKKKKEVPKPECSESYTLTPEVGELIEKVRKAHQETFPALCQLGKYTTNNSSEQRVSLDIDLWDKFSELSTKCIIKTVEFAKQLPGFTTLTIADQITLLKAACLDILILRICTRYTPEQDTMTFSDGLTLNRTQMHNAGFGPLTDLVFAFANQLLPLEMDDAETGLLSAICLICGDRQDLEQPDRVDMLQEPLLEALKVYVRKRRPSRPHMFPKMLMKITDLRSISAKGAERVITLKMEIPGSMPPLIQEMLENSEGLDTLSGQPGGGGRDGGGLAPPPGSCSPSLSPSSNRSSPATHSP
Sequence of CCAAT/enhancer-binding protein beta (Homo sapiens) (P17676 whole entry, looked up): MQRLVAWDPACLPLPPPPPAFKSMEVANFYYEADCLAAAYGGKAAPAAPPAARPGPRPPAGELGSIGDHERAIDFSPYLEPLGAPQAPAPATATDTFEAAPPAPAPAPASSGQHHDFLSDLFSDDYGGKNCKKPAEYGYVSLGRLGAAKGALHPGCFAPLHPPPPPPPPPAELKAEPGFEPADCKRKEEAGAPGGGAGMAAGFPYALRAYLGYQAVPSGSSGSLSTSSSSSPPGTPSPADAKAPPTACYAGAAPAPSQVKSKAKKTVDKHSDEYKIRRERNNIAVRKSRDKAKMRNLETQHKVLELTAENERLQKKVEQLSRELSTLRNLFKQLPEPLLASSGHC
Sequence of Aryl hydrocarbon receptor (Homo sapiens) (P35869 whole entry, looked up): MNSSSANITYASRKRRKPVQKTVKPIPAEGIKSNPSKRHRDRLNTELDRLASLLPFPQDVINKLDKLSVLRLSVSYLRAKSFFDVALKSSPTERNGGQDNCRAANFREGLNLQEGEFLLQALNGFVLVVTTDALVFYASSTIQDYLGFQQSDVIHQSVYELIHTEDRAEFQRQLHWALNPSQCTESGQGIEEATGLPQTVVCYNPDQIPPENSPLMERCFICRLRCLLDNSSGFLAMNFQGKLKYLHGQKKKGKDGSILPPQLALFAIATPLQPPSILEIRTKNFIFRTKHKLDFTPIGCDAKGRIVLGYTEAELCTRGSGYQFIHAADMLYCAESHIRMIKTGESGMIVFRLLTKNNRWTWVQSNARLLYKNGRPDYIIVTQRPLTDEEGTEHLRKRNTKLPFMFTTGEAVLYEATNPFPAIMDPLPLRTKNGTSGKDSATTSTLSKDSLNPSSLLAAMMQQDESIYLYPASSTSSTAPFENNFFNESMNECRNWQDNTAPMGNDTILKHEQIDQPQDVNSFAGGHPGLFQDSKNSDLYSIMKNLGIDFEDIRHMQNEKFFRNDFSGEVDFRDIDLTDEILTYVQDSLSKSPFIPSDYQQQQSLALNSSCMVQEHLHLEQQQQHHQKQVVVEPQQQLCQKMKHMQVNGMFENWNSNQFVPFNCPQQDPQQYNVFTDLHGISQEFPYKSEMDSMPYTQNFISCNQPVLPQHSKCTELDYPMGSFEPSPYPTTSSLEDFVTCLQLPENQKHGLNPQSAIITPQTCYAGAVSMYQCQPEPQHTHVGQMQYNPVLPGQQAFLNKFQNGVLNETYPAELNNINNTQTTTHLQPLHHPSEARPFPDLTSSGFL
Sequence of Hepatocyte nuclear factor 3-beta (Homo sapiens) (Q9Y261 whole entry, looked up): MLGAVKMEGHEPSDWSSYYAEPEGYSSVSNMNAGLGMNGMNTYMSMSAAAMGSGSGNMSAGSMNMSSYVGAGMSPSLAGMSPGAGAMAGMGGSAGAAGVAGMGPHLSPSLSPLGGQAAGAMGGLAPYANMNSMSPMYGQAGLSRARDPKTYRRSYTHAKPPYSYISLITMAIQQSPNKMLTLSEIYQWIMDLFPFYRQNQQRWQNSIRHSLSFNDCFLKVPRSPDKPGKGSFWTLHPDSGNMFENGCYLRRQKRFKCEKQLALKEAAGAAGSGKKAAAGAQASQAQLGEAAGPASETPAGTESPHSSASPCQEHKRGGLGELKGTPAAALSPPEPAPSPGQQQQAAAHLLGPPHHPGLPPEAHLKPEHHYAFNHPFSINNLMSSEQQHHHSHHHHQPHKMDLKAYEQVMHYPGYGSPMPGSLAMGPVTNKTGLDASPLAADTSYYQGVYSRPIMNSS
Sequence of Transcription factor E2F1 (Homo sapiens) (Q01094 whole entry, looked up): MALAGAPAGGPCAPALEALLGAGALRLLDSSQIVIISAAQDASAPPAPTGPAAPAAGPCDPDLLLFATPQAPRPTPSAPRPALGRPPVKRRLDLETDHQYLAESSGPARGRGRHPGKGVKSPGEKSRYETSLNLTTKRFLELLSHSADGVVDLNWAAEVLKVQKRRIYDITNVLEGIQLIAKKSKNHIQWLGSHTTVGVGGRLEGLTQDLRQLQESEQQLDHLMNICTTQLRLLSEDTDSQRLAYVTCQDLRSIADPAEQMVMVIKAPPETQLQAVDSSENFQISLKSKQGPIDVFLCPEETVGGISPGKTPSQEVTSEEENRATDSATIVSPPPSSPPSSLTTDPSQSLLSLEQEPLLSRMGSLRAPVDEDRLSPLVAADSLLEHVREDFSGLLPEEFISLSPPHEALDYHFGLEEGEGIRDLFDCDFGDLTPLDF

CCN(CCO)S(=O)(=O)C(F)(F)C(F)(F)C(F)(F)C(F)(F)C(F)(F)C(F)(F)C(F)(F)C(F)(F)F
inactive: [1] | [3] | [4] | [5] | [6] | [7] | [8] | [9] | [10] | [11] | [12] | [13] | [14] | [15] | [16] | [17] | [18] | [19]
active: [2] 28.9 µM

CCN(CC)c1ccc(C=O)c(O)c1
inactive: [1] | [2] | [3] | [4] | [6] | [20] | [7] | [8] | [10] | [11] | [12] | [13] | [14] | [15] | [16] | [17] | [18] | [19]
active: [5] 67.2 µM

OCC1CCCO1 (stereo not given)
inactive: [1] | [2] | [3] | [4] | [5] | [6] | [20] | [7] | [8] | [10] | [11] | [12] | [13] | [14] | [15] | [16] | [18] | [19]

CCN(CC)c1ccc(C=O)cc1
active: [1] 0.0998 µM | [14] 25.8 µM | [16] 26 µM
inactive: [2] | [3] | [4] | [5] | [6] | [20] | [7] | [9] | [10] | [11] | [12] | [13] | [15] | [17] | [18] | [19]

CCC(C)CO (stereo not given)
inactive: [1] | [2] | [3] | [4] | [5] | [6] | [20] | [7] | [10] | [11] | [12] | [13] | [14] | [15] | [16] | [17] | [18] | [19]

CCOC(C=C(C)CCC=C(C)C)OCC
inactive: [1] | [2] | [3] | [4] | [5] | [6] | [20] | [7] | [9] | [10] | [11] | [12] | [13] | [14] | [15] | [16] | [17] | [18] | [19]

O=C(O)C(F)(F)C(F)(F)C(F)(F)OC(F)(C(F)(F)F)C(F)(F)F
active: [5] 238 µM
inactive: [1] | [2] | [3] | [4] | [6] | [20] | [7] | [9] | [10] | [11] | [12] | [13] | [14] | [15] | [16] | [18] | [19]
